Measured values taken from PubChem BioAssay (NCI).
The panel holds about 79,000 compounds, 15% with a hit somewhere; the sample as a whole holds those more often. Activity calls are given as the source filed them. Cut-off read from the data, not from the text of the source: active = growth inhibition above about 70%; inactive = the rest.

How the values were obtained:
[1] = NCI Yeast Anticancer Drug Screen. Data for the rad50 strain (AID 155);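 note: 0% = growth of vehicle-only cultures of the same strain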; settings: S. cerevisiae rad50 strain growth inhibition; at 50.0 µM; hits give high values
Summary of the method: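 A DNA repair-deficient yeast mutant serves as the test organism; compound-induced growth inhibition is calculated against vehicle-treated cells.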

[2] = NCI Yeast Anticancer Drug Screen. Data for the mec2-1 strain (AID 157); settings: S. cerevisiae mec2-1 strain, at 50.0 µM, hits give high values
Summary of the method: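 Yeast mec2-1 mutant treated with compound. Readout: growth inhibition vs vehicle controls.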

[3] = NCI Yeast Anticancer Drug Screen. Data for the sgs1 mgt1 strain (AID 161);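 note: 0% = growth of cultures given vehicle only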; settings: S. cerevisiae sgs1 mgt1 strain, at 50.0 µM, hits give high values
Summary of the method: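 Mutant yeast exposed to compound; growth scored against vehicle-only wells.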

[4] = NCI Yeast Anticancer Drug Screen. Data for the cln2 rad14 strain (AID 165);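 note: 0% = growth equal to vehicle treated cultures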; settings: S. cerevisiae cln2 rad14 strain, at 50.0 µM, hits give high values
Summary of the method: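 cln2 rad14 yeast strain; compound exposure; growth inhibition read vs vehicle controls.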

[5] = NCI Yeast Anticancer Drug Screen. Data for the bub3 strain (AID 167); settings: S. cerevisiae bub3 mutant strain, at 50.0 µM, hits give high values
Summary of the method: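 Inhibition values come from growth of compound-treated mutant yeast normalised to vehicle-treated controls.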

[6] = NCI Yeast Anticancer Drug Screen. Data for the mlh1 rad18 strain (AID 175); settings: S. cerevisiae mlh1 rad18 strain growth inhibition; at 50.0 µM; hits give high values
Summary of the method: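 Yeast w/ defined DNA-repair lesions; compound exposure; growth vs vehicle controls → % inhibition.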

Measured: growth inhibition

O=c1oc2ccccc2cc1-n1nnc2ccccc21
inactive: [1] -2.65% | [2] 11.1% | [3] 18.9% | [4] 2% | [5] 16.1% | [6] 21%

CC(C)(C)NC(=O)CCC(=O)O
inactive: [1] -8.65% | [2] -19.4% | [3] -16% | [4] -18.2% | [5] -2.3% | [6] -7.3%

O=C(Nc1ccc(F)cc1)C(=O)C(C1OC(=O)c2ccccc21)[N+](=O)[O-] (stereo unspecified)
inactive: [1] 14.9% | [2] 6.15% | [3] 8.7% | [4] 14.1% | [5] 10.8% | [6] 15.8%

COc1ccc(C(c2cc3c(cc2O)OCO3)N2CCOCC2)c(OC)c1 (stereo unspecified)
inactive: [1] -75.2% | [2] -31.1% | [3] 4.15% | [4] -25.9% | [5] -29.6% | [6] -17.9%

Cc1c(NC=O)c(=O)n(-c2ccccc2)n1C
inactive: [1] -10.8% | [2] -33% | [3] 32.9% | [4] 3.65% | [5] 14.4% | [6] 33.7%

O=C(Nn1c(-c2ccccc2)nc2ccccc2c1=O)c1cccc([N+](=O)[O-])c1
inactive: [1] -27.8% | [2] -33.9% | [3] -14.2% | [4] 5.5% | [5] 23.8% | [6] 3.85%

N#CC1CCCCCCCCCCC(=O)N(CCCl)C1=O (stereo unspecified)
inactive: [1] -4.25% | [2] -0.45% | [3] 13.2% | [4] 6.2% | [5] -12.9% | [6] -7.05%

CCN(CC)CCNc1nnc(NCCN(CC)CC)c2cc3ccccc3cc12
inactive: [1] 3.75% | [2] 21% | [3] -10.1% | [4] -4.45% | [5] -0.25% | [6] 6.8%

c1ccc2c(c1)SCCc1nncn1-2
inactive: [1] -6.6% | [2] 7.3% | [3] -1.4% | [4] -24.4% | [5] 8.5% | [6] 4.95%

O=C(OCOC(=O)N1CCOCC1)N1CCOCC1
inactive: [1] 2.3% | [2] -7.25% | [3] 1% | [4] 17.6% | [5] -1.9% | [6] -5.2%

O=C(Nc1ccc(N=C=S)cc1Cl)c1cc(Br)cc(Br)c1O
active: [1] 94.3% | [2] 96.7% | [3] 95.6% | [4] 97.1% | [5] 96.8% | [6] 94.7%

Cc1cc(N=Cc2c(CO)cnc(C)c2O)c(N=Cc2c(CO)cnc(C)c2O)cc1C.[Zn]
inactive: [1] 5.9% | [2] -8% | [3] 5.6% | [4] -3.15% | [5] -2.1% | [6] 0.9%

CC(=O)C(=Cc1ccc(Cl)c(Cl)c1)C(C)=O
active: [1] 99.5% | [2] 99.7% | [3] 99.7% | [4] 99.6% | [5] 99.5% | [6] 99.5%

COc1ccc(C)cc1S(=O)(=O)c1c(Cl)cccc1[N+](=O)[O-]
inactive: [1] -5.95% | [2] -15.4% | [3] 2.25% | [4] -20.5% | [5] -1.3% | [6] -36.8%

CC/C(C)=C1/CC(C)(C)N=C1C
inactive: [1] -11.7% | [2] -43.5% | [3] -10% | [4] -20.6% | [5] -12.2% | [6] -22.6%

O=C(CCN1CCCCC1)c1cc2cc([N+](=O)[O-])ccc2oc1=O
inactive: [1] 55.1% | [2] 29.6% | [3] 23.2% | [4] -17.8% | [5] 47% | [6] 32.6%

COc1cc2c(c3c1c(=S)c1ccccc1n3C)C=CC(C)(C)O2
inactive: [1] 59.5% | [2] 18.9% | [4] 27.1%
active: [3] 86.2% | [5] 82.7% | [6] 78.1%

O=C1/C(=C/c2ccc(Cl)c(Cl)c2)CCC/C1=C\c1ccc(Cl)c(Cl)c1
inactive: [1] 30.4% | [2] -5.85% | [3] 2.7% | [4] 2.95% | [5] -3.7% | [6] 1.2%

CC(C)OC(=O)C1CCC(=O)N1 (stereo unspecified)
inactive: [1] 12.1% | [2] -6.25% | [3] -7.4% | [4] -84.1% | [5] 19% | [6] -20.4%

O=C(NCCCCCCNC(=O)c1cc(-c2ccccc2)nc2ccccc12)c1cc(-c2ccccc2)nc2ccccc12
inactive: [1] -33% | [2] -18% | [3] -42.6% | [4] -17.4% | [5] -27.3% | [6] -17.4%

CC1CCC2c3c([nH]c4ccccc34)C3C(=O)N(C4CCCCC4)C(=O)C3C2C1 (stereo unspecified)
inactive: [1] 5.65% | [2] 0.25% | [3] 1.8% | [4] 3.05% | [5] 4.1% | [6] 2.25%

O=C1CNC(=O)N1Nc1ccccc1
inactive: [1] -9.35% | [2] -2.55% | [3] -2.35% | [4] -26.6% | [5] 4% | [6] -5.3%

N#CC(c1ccccc1)N(CCc1ccccc1)C(=O)c1ccccc1 (stereo unspecified)
inactive: [1] -3.7% | [2] 1.7% | [3] -23.4% | [4] -18.7% | [5] -27.8% | [6] -48.2%

N#CCOc1ccc(Cl)cc1
inactive: [1] -10.7% | [2] -16.2% | [3] -13.1% | [4] -53.2% | [5] 1.8% | [6] -3.65%

O=C1O[C@H]2C3C4CCC(C4[C@@H]2I)[C@H]13 (stereo partly specified)
inactive: [1] -13.7% | [2] -13.8% | [3] -9.1% | [4] 19.9% | [5] 14.1% | [6] 16.6%

COC(CNc1nc2c(s1)c1c(O)c3c(O)c(C)c4c(c32)C(=O)C(C)(O/C=C\C(OC)C(C)C(OC(C)=O)C(C)C(O)C(C)C(O)C(C)/C=C/C=C(/C)C(=O)N1)O4)OC (stereo unspecified)
inactive: [1] 6.15% | [2] -5.6% | [3] -13% | [4] 14.3% | [5] -15.6% | [6] -4.65%

CC(=O)CCC(CC=O)C(C)C (stereo unspecified)
inactive: [1] 3.35% | [2] 0% | [3] 7.6% | [4] -4.9% | [5] -3.65% | [6] 2.6%

O=c1sccc2ccccc12
inactive: [1] 28.1% | [2] 25.4% | [3] 2.5% | [4] 9.4% | [5] 10.3% | [6] 1.35%

c1ccc2c(-c3cnc(-c4ccc(-c5ncc(-c6cccc7ccccc67)o5)cc4)o3)cccc2c1
inactive: [1] -14.9% | [2] -2.45% | [3] 0.5% | [4] -52.6% | [5] -1.1% | [6] -16.4%

COC1=NC(NC2OCC(O)C(O)C2O)=C(NC(C)=O)CN1C (stereo unspecified)
inactive: [1] -46.5% | [2] -41.4% | [3] -20.1% | [4] -3.65% | [5] -31.7% | [6] -22.4%

COc1cc(/C=N/n2c(C)cc(C)c(C#N)c2=O)cc(OC)c1OC
inactive: [1] -11.9% | [2] 12.9% | [3] -3.4% | [4] 9.1% | [5] -1.05% | [6] -25.4%

COc1cc(C)c2c([N+](=O)[O-])cc([N+](=O)[O-])c(OC)c2n1
inactive: [1] 12% | [2] 17.9% | [3] 4% | [4] 3.85% | [5] -10.2% | [6] 7.05%

CC(C)(C)OC(=O)Cn1ncn(NC(=O)Cc2ccccc2)c1=O
inactive: [1] -20.5% | [2] -24.5% | [3] -21.4% | [4] -56.2% | [5] -38.2% | [6] -0.1%

CCOc1c(Cl)c(Cl)c(Cl)c(Cl)c1Cl
inactive: [1] -9.8% | [2] 3.95% | [3] -6.7% | [4] 9.3% | [5] -2.9% | [6] 5.4%

c1ccc(-c2nc3ncncc3[nH]2)cc1
inactive: [1] 7% | [2] -10.3% | [3] -7.65% | [4] -13.8% | [5] -3.45% | [6] -5.6%

[N-]=[N+]=Nc1ccccc1-c1ccc([N+](=O)[O-])cc1
inactive: [1] -12.9% | [2] -11.5% | [3] 11.1% | [4] -32.2% | [5] 1.2% | [6] 29.6%

O=C(O)CCC1CC1C(=O)c1ccccc1 (stereo unspecified)
inactive: [1] 15.2% | [2] 5.55% | [3] -3.85% | [4] -37% | [5] -28.6% | [6] 17.9%

c1ccc(P(CCCP(c2ccccc2)c2ccccc2)c2ccccc2)cc1
inactive: [1] -15.7% | [2] 21.4% | [3] -24.6% | [4] 38.4% | [5] -0.05% | [6] -15.8%

O=[N+]([O-])CC1=CCCCC1
inactive: [1] 30.6% | [2] 12.2% | [3] 25.9% | [4] 4.05% | [5] -5.05% | [6] 16.6%

Fc1ccc(CC(F)F)cc1
inactive: [1] -2.55% | [2] -6.2% | [3] 14.4% | [4] 4.6% | [5] -23.6% | [6] 3.25%

O=C(NC1C(=O)NNC1c1cccc([N+](=O)[O-])c1)c1ccccc1 (stereo unspecified)
inactive: [1] -37.5% | [2] -26.1% | [3] 2.85% | [4] -10.6% | [5] 11.9% | [6] 0.55%
